Results filed as inconclusive are left out. Activity calls are given as the source filed them. Calls come from the whole dose curve.
Legend:
[1] = target: Acetylcholinesterase (Homo sapiens) (UniProt P22303); experiment: Acetylcholinesterase (AChE) small molecule antagonists: colormetric cell-based qHTS assay (AID 1347395); note: nearly all actives have a fitted effect of over 30% in size
Outline: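 SH-SY5Y cells attached overnight, exposed to compound 30 min at 37 C, then given DTNB/acetylthiocholine; after 90 min at 37 C, colorimetric thiocholine read gives cellular AChE activity.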

[2] = target: Acetylcholinesterase (Homo sapiens) (UniProt P22303); experiment: Acetylcholinesterase (AChE) small molecule antagonists: enzyme-based qHTS assay (AID 1347397); conditions: Potency: AChE enzyme activity inhibition; outcome: AChE enzyme activity inhibition; note: nearly all actives have a fitted effect of over 55% in size
Outline: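 In this quantitative HTS, compounds from the Tox21 10K collection were preincubated 30 min at ambient temperature with recombinant human AChE dispensed at 50 mU/mL. Hydrolysis of acetylthiocholine was then followed for 10 min by DTNB colour development.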

[3] = target: Acetylcholinesterase (Homo sapiens) (UniProt P22303); experiment: Acetylcholinesterase (AChE) small molecule antagonists: fluorescence cell-based qHTS assay (AID 1347398); conditions: Potency: AChE activity; outcome: AChE activity; note: nearly all actives have a fitted effect of over 50% in size
Outline: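 Cells (SH-SY5Y) attached overnight, were dosed with compound or DMSO vehicle for 30 min at 37 C, and then incubated 40 min at room temperature with acetylthiocholine and Thiolite Green; green fluorescence indexed AChE activity.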

[4] = target: Acetylcholinesterase (Homo sapiens) (UniProt P22303); experiment: Acetylcholinesterase (AChE) small molecule antagonists: enzyme-based qHTS assay with human liver microsomes (AID 1347399); conditions: Potency: qHTS inhibition; outcome: qHTS inhibition; note: nearly all actives have a fitted effect of over 60% in size
Outline: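 Recombinant human AChE (50 mU/mL in the enzyme mix) and human liver microsomes (0.25 mg/mL final) were preincubated with compound and NADPH (0.25 mg/mL final) for 30 min at 37 C. Acetylthiocholine/DTNB was then added; thiocholine was read colorimetrically after 10 min at room temperature.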

Measured: Potency

Chain of Acetylcholinesterase (Homo sapiens) (P22303 whole entry, looked up): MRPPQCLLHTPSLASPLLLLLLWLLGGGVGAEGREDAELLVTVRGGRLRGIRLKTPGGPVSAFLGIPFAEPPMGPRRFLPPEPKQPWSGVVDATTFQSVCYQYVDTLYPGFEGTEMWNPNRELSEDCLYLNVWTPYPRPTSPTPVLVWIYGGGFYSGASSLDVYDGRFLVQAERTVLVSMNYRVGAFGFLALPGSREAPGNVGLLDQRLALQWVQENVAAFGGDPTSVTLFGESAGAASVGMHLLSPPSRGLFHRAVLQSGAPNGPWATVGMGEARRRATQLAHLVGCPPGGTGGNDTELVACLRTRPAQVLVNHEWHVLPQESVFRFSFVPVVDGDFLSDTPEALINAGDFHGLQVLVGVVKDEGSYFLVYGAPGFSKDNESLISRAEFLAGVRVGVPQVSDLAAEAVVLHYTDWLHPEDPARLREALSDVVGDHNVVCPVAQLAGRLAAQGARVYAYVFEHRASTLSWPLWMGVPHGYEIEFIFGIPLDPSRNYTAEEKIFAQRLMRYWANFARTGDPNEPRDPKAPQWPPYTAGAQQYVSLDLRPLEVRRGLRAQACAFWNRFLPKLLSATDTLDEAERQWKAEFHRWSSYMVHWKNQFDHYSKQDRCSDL

CC(C)(C)C1CCC(=O)CC1
inactive: [1] | [2] | [3] | [4]

O=P(O)(O)OCC(O)CO (configuration not stated)
inactive: [1] | [2] | [3] | [4]

CN(C)C(C)(C)CO
inactive: [1] | [2] | [3] | [4]

From PubChem BioAssay (Tox21)
